According to PubChem BioAssay (EPA / NIEHS):
Active and inactive are the calls of the source. The calls were made as follows: active = hit-call score of the fitted dose curve at least 0.9, where 1 is the maximum; inactive = score below 0.9.

How the values were obtained:
[1] = read-out: Plasminogen Activator Inhibitor-1 (PAI1), SERPINE1 (gene 5054); assay: BSK_BF4T_PAI1: BioMAP Diversity Plus: BF4T Assay for Plasminogen Activator Inhibitor-1 (PAI1) Biomarker Activity (AID 2284273); details: primary human bronchial epithelial cells with fibroblasts
Method in brief: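 PAI-1 levels quantified by ELISA 24 h post-dosing in bronchial epithelial cell plus dermal fibroblast cultures. Signal gain referenced to DMSO baseline. Sulforhodamine B total-protein staining of parallel wells checked cytotoxicity.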

[2] = BSK_BF4T_SRB: Viability Assessment in the BioMAP Diversity Plus: BF4T Assay (AID 2284274); details: primary human bronchial epithelial cells with fibroblasts
Method in brief: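 Cytotoxicity measured as total protein: cells fixed with 10% TCA, stained with 0.1% SRB, read at 560 nm. Bronchial epithelial/dermal fibroblast co-culture, 24 h after dosing, with positive-direction fitting relative to DMSO.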

[3] = read-out: urokinase Plasminogen Activator (uPA), PLAU (gene 5328); assay: BSK_BF4T_uPA: BioMAP Diversity Plus: BF4T Assay for urokinase Plasminogen Activator (uPA) Biomarker Activity (AID 2284275); details: primary human bronchial epithelial cells with fibroblasts
Method in brief: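 uPA levels measured by ELISA at 24 hours in BF4T cultures (bronchial epithelial cells plus dermal fibroblasts) and compared with DMSO; cytotoxicity tracked in parallel cultures by sulforhodamine B staining.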

[4] = read-out: Matrix Metallopeptidase 9 (MMP9), MMP9 (gene 4318); assay: BSK_BF4T_MMP9: BioMAP Diversity Plus: BF4T Assay for Matrix Metallopeptidase 9 (MMP9) Biomarker Activity (AID 2284276); details: primary human bronchial epithelial cells with fibroblasts
Method in brief: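 MMP-9 levels were measured by ELISA after 24 h exposure of bronchial epithelial cell/dermal fibroblast co-cultures, with DMSO as baseline. Parallel cultures were stained with 0.1% SRB after TCA fixation, read at 560 nm, to flag overt cytotoxicity.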

[5] = read-out: Interleukin-8 (IL8), CXCL8 (gene 3576); assay: BSK_IMphg_IL8: BioMAP Diversity Plus: IMphg Assay for Interleukin-8 (IL8) Biomarker Activity (AID 2284277); details: primary human endothelial cells with macrophages
Method in brief: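 IL-8 levels were measured by ELISA 24 h after dosing in primary human venular endothelial cell–macrophage cultures, referenced to DMSO; parallel SRB staining monitored overt cytotoxicity.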

[6] = read-out: Intercellular Adhesion Molecule 1 (ICAM1), ICAM1 (gene 3383); assay: BSK_BE3C_ICAM1: BioMAP Diversity Plus: BE3C Assay for Intercellular Adhesion Molecule 1 (ICAM1) Biomarker Activity (AID 2284278); details: primary human bronchial epithelial cells;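 also: cell-surface ICAM-1 protein level quantified by ELISA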
Method in brief: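 ELISA read-out of ICAM-1 on human lung bronchial epithelial primary cells, 24 h post-dosing; positive-direction curve fit, DMSO = baseline. SRB total-protein staining of parallel cultures flagged overt cytotoxicity.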

[7] = read-out: Interferon-inducible T-cell alpha chemoattractant (ITAC), CXCL11 (gene 6373); assay: BSK_BE3C_ITAC: BioMAP Diversity Plus: BE3C Assay for Interferon-inducible T-cell alpha chemoattractant (ITAC) Biomarker Activity (AID 2284279); details: primary human bronchial epithelial cells
Procedure: (§1) BSK_BE3C is a cell-based, multiplexed-readout assay that uses bronchial epithelial cell, a human lung primary cell, with measurements taken at 24 hours after chemical dosing in a 96-well plate.BSK_BE3C_ITAC is an assay component measured in the BSK_BE3C assay. It measures I-TAC antibody related to regulation of gene expression using ELISA technology.Data from the assay component BSK_BE3C_ITAC was analyzed at the endpoint, BSK_BE3C_ITAC, in the positive analysis fitting direction relative to DMSO as the negative control and baseline of activity. Using a type of binding reporter, gain or loss-of-signal activity can be used to understand protein changes. […]
(§2) The levels of cell surface (or secreted, indicated by the prefix "s") biomarker endpoints were measured by ELISA. Overt cytotoxicity to cells in confluent adherent cultures (all systems other than the BT system) was assessed by measuring total protein levels using sulforhodamine B (SRB) staining in parallel cultures at the time of biomarker measurements, indicated as SRB endpoints. For proliferation assays for adherent cell types, individual cell types are cultured at sub-confluence and relative cell numbers quantified by SRB staining at time points optimized for each system (48 h: 3C and CASM3C systems; 72 h: BT and HDF3CGF systems; 96 h: SAg system). […] Plates were read after 6 h.

[8] = read-out: Interleukin-8 (IL8), CXCL8 (gene 3576); assay: BSK_BE3C_IL8: BioMAP Diversity Plus: BE3C Assay for Interleukin-8 (IL8) Biomarker Activity (AID 2284280); details: primary human bronchial epithelial cells
Method in brief: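 Primary human bronchial epithelial cells (BE3C system) were exposed to test chemical for 24 h, and IL-8 levels were then measured by ELISA. Activity was fitted in the positive (gain-of-signal) direction against a DMSO negative-control baseline.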

[9] = read-out: Epidermal growth factor receptor (EGFR), EGFR (gene 1956); assay: BSK_BE3C_EGFR: BioMAP Diversity Plus: BE3C Assay for Epidermal growth factor receptor (EGFR) Biomarker Activity (AID 2284281); details: primary human bronchial epithelial cells
Procedure: as §1, with “plate.BSK_BE3C_EGFR” for “plate.BSK_BE3C_ITAC”, “EGFR” for “I-TAC”, “BSK_BE3C_EGFR” for “BSK_BE3C_ITAC”, “BSK_BE3C_EGFR,” for “BSK_BE3C_ITAC,”
as §2

KRT18 (gene 3875) = assay: BSK_BE3C_Keratin818: BioMAP Diversity Plus: BE3C Assay for Keratin 818 Biomarker Activity (AID 2284282); details: primary human bronchial epithelial cells
Method in brief: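 ELISA read-out of Keratin 8/18 in BE3C human bronchial epithelial cultures, 24 h post-dosing; positive-direction fit vs DMSO baseline.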

Measured: outcome

Cn1cnc([N+](=O)[O-])c1Sc1ncnc2nc[nH]c12
inactive: [1] | [2] | [3] | [4] | [5] | [6] | [7] | [8] | [9] | KRT18 (gene 3875)
